Experiment [1] is described as follows: NCI Yeast Anticancer Drug Screen. Data for the rad50 strain (AID 155).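 Further: 0% = growth of vehicle-only cultures of the same strain.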 Particulars: S. cerevisiae rad50 strain growth inhibition; at 50.0 µM; hits give high values. Put shortly: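 Genetically altered yeast (DNA repair pathway); compound treatment; growth inhibition vs vehicle ctrl.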
Experiment [2] is described as follows: NCI Yeast Anticancer Drug Screen. Data for the mec2-1 strain (AID 157). Particulars: S. cerevisiae mec2-1 strain, at 50.0 µM, hits give high values. The method in brief:
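Test agents were screened against the mec2-1 yeast strain, with defined DNA repair or cell cycle alteration. Growth was scored as inhibition against vehicle-only controls.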

A short description of experiment [3]: NCI Yeast Anticancer Drug Screen. Data for the sgs1 mgt1 strain (AID 161).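 Further: 0% = growth of cultures given vehicle only.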 To be noted: S. cerevisiae sgs1 mgt1 strain, at 50.0 µM, hits give high values. The method in brief: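 Genetically altered yeast, compound exposure, growth inhibition relative to vehicle.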
A short description of experiment [4]: NCI Yeast Anticancer Drug Screen. Data for the cln2 rad14 strain (AID 165).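 Further: 0% = growth equal to vehicle treated cultures.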 Particulars: S. cerevisiae cln2 rad14 strain, at 50.0 µM, hits give high values. Put shortly:
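Growth of compound-exposed yeast (cln2 rad14 genotype) measured and expressed as inhibition relative to vehicle.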

The nature of experiment [5]: NCI Yeast Anticancer Drug Screen. Data for the bub3 strain (AID 167). Particulars: S. cerevisiae bub3 mutant strain, at 50.0 µM, hits give high values. The method in brief:
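Yeast carrying a defined mutation is treated with each compound, and growth is compared with that of vehicle-exposed cells to give inhibition.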

Experiment [6] in a line: NCI Yeast Anticancer Drug Screen. Data for the mlh1 rad18 strain (AID 175). To be noted: S. cerevisiae mlh1 rad18 strain growth inhibition; at 50.0 µM; hits give high values. The method in brief:
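In this whole-cell yeast screen, a strain with altered DNA damage repair is challenged with compound, and its growth is measured against matched vehicle-treated controls.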

About 79,000 compounds went through this panel and 15% of them were active in at least one assay; those are over-represented in the sample as a whole. Values without a mark were called inactive. Calls of active or inactive are those of the source. No stated cut-off is given here; in the data, active means growth inhibition above about 70%; inactive means the rest.

Consider `COC(=O)C1(CC(=O)c2cccs2)NC(=S)NC(=O)C1C#N` (stereo not given), for which the growth inhibition in experiment [1] is 9.4%; in experiment [2] it was 3.55%; in experiment [3], -7.5%; in experiment [4], -3.35%; in experiment [5], -11.3%; in experiment [6], 2.55%.

`CC(C)(C)C(=O)OCC1C(=O)OCC1C(=O)N1Cc2cc3ccccc3nc2C1` (stereo not given): the growth inhibition was -7.7% in experiment [1]; -19.9% in experiment [2]; 1.55% in experiment [3]; -13% in experiment [4]; -8.2% in experiment [5]; -16.2% in experiment [6].

For the molecule `COc1ccc(-c2c3ccccc3c(-c3ccc(OCCCCCBr)cc3)c3ccccc23)cc1`, the growth inhibition in experiment [1] is -10.4%; in experiment [2], -10.7%; in experiment [3], -10.6%; in experiment [4], -30.1%; in experiment [5], -22.5%; in experiment [6], 1.4%.

As for `CC1(C)CCCCCCC2CC2CCCCCC(C)(C)C1=O` (stereo not given), the growth inhibition in experiment [1] was 1%; in experiment [2] it was -6.15%; in experiment [3], -4.8%; in experiment [4], 7.8%; in experiment [5], -11.5%; in experiment [6], 24.1%.

`CCOc1c(N=Nc2ccc(Cl)cc2Cl)c(C)nn1C(N)=S`: the growth inhibition is -16.2% in experiment [1]; 0.15% in experiment [2]; 11.1% in experiment [3]; -43.8% in experiment [4]; -24.2% in experiment [5]; 17.5% in experiment [6].

As for `CSCCC(NC(C)=O)C(=O)O` (stereo not given), the growth inhibition in experiment [1] was 6.1%; in experiment [2] it was 1.5%; in experiment [3], -14.4%; in experiment [4], -3.55%; in experiment [5], -4.85%; in experiment [6], -8.3%.

Turning to `O=c1[nH]cnc2nc(-c3cccc([N+](=O)[O-])c3)[nH]c12`, the growth inhibition was -1% in experiment [1]; 30.9% in experiment [2]; 12.9% in experiment [3]; -13.8% in experiment [4]; 5.4% in experiment [5]; 24.9% in experiment [6].

Consider `CC(C)OCCCN(Cn1c(=S)sc2ccccc21)Cn1c(=S)sc2ccccc21`, for which the growth inhibition was 66.8% in experiment [1]; 54.6% in experiment [2]; 85.9% (active) in experiment [3]; 42.8% in experiment [4]; 39.2% in experiment [5]; 55.6% in experiment [6].

As to `CCCCCCCCCCS(=O)(=O)CC(=O)O`, the growth inhibition in experiment [1] is 3.8%; in experiment [2], -2.35%; in experiment [3], 14.7%; in experiment [4], -12.7%; in experiment [5] it was -8.3%; in experiment [6], -3.6%.

As to `CNC(=O)N(C)C(C)=O`, the growth inhibition is -6.15% in experiment [1]; -1.25% in experiment [2]; 0% in experiment [3]; -3.25% in experiment [4]; -5.15% in experiment [5]; 4.9% in experiment [6].

On to `COc1ccc2c(c1)N=C(NNC1=Nc3cc(OC)ccc3SC1)CS2`, for which the growth inhibition in experiment [1] was -9.1%; in experiment [2], 3.15%; in experiment [3], 14.4%; in experiment [4], -14.9%; in experiment [5], -4.7%; in experiment [6], 3.9%.

For the molecule `CCCC#CCN(C(C)C)C(C)C`, the growth inhibition in experiment [1] was -12.4%; in experiment [2], 1.65%; in experiment [3], -6.35%; in experiment [4], 29.2%; in experiment [5], -5.25%; in experiment [6], -7.85%.

Take `C=C(Cl)C(Cl)(CBr)CCC(Br)C(C)(C)Cl` (stereo not given): the growth inhibition in experiment [1] is 20.6%; in experiment [2] it was 41%; in experiment [3] it was 51.5%; in experiment [4], 22.4%; in experiment [5], 42.6%; in experiment [6], -22.8%.

As for `CCSc1[nH]c(NC(=NC(C)C)NC(=O)c2ccccc2)c(C(N)=O)c1C(N)=O`, the growth inhibition was 2.75% in experiment [1]; 1.35% in experiment [2]; 0.8% in experiment [3]; 9.3% in experiment [4]; -4.75% in experiment [5]; 18.6% in experiment [6].

Consider `Nc1ccc(S(=O)(=O)OCCOc2ccccc2)cc1`, for which the growth inhibition is -2.85% in experiment [1]; 7.6% in experiment [2]; 2.6% in experiment [3]; -4.2% in experiment [4]; 18.7% in experiment [5]; -7.3% in experiment [6].

For `CCOC(=O)c1ccc(NC(=S)N2CCOCC2)cc1`, the growth inhibition is 13.1% in experiment [1]; 6.8% in experiment [2]; 14.8% in experiment [3]; 8.7% in experiment [4]; 2.55% in experiment [5]; -2.8% in experiment [6].

On to `O=C(c1ccccc1)C1Nc2ccccc2CO1` (stereo not given), for which the growth inhibition in experiment [1] was -5%; in experiment [2] it was -13.3%; in experiment [3], -13.5%; in experiment [4], -23.4%; in experiment [5], -1.6%; in experiment [6], 28.9%.

`CC1=C(c2cc(C(=O)Nc3cccc(C(F)(F)F)c3)nc(NC#N)n2)Sc2ccccc2N1`: the growth inhibition in experiment [1] was 17.4%; in experiment [2] it was 1.2%; in experiment [3], -3.2%; in experiment [4] it was -2.85%; in experiment [5], 2.7%; in experiment [6], 11.8%.

Regarding `CCCCCCCCCCCCCCCCCC(=O)N/N=C/c1cc(OC)ccc1OC`, the growth inhibition is 1.55% in experiment [1]; 0.05% in experiment [2]; -0.05% in experiment [3]; -25.2% in experiment [4]; -0.6% in experiment [5]; -28.9% in experiment [6].

Consider `CC(=O)Nc1cccc(F)c1`, for which the growth inhibition in experiment [1] is -35.1%; in experiment [2], 1.1%; in experiment [3] it was -25.4%; in experiment [4], -22.2%; in experiment [5] it was -13.8%; in experiment [6], -38.1%.

As to `Cc1ccc([N+](=O)[O-])c2c(NCCCN(C)C)ccnc12`, the growth inhibition in experiment [1] was 42.2%; in experiment [2], 16.1%; in experiment [3], 20%; in experiment [4] it was 4.7%; in experiment [5] it was 13.2%; in experiment [6] it was 49.2%.

Turning to `Cc1ccc(S(=O)(=O)C(Sc2ccccc2)=S=NC(C)(C)C)cc1`, the growth inhibition was 89.8% (active) in experiment [1]; 81.5% (active) in experiment [2]; 89.3% (active) in experiment [3]; 53.4% in experiment [4]; 81.8% (active) in experiment [5]; 91.8% (active) in experiment [6].

Consider `COC(=O)C(Cc1ccc2c(c1)CCC2)Cc1ccc2c(c1)CCC2`, for which the growth inhibition was -46.9% in experiment [1]; -16.4% in experiment [2]; -7.4% in experiment [3]; -41.6% in experiment [4]; 11.1% in experiment [5]; -22.4% in experiment [6].

Regarding `CC12CC3CC(C)(C1)CC(SCCN=C(N)CCl)(C3)C2`, the growth inhibition is 98.5% (active) in experiment [1]; 99% (active) in experiment [2]; 99.3% (active) in experiment [3]; 96.3% (active) in experiment [4]; 99% (active) in experiment [5]; 99.2% (active) in experiment [6].

Take `CCc1nn2c(=O)nc(Oc3ccccc3)nc2s1`: the growth inhibition is -5.55% in experiment [1]; 8.85% in experiment [2]; 2% in experiment [3]; 2.55% in experiment [4]; 14.6% in experiment [5]; 23.4% in experiment [6].

`N#CCCc1ccnc2ccccc12`: the growth inhibition was 1.7% in experiment [1]; -6.4% in experiment [2]; 1.25% in experiment [3]; -43% in experiment [4]; -3.8% in experiment [5]; -14.8% in experiment [6].

`ClCCOc1ccc2ccccc2c1`: the growth inhibition in experiment [1] was 13.4%; in experiment [2], -6.1%; in experiment [3], 0.55%; in experiment [4], 4.05%; in experiment [5], 0.5%; in experiment [6], 12.1%.

`O=C(O)c1ccccc1SC(Sc1ccccc1C(=O)O)c1ccc2c(c1)OCO2`: the growth inhibition in experiment [1] was 11.3%; in experiment [2], -11.9%; in experiment [3] it was 2.85%; in experiment [4], -11.6%; in experiment [5], 33.6%; in experiment [6], 28%.

As to `OCCOCC#CCOCCO`, the growth inhibition was 3.9% in experiment [1]; -0.25% in experiment [2]; -2.35% in experiment [3]; -7.45% in experiment [4]; -9.25% in experiment [5]; 9.3% in experiment [6].

For the molecule `CC1OC(=O)C(O)=C1O` (stereo not given), the growth inhibition was -5.15% in experiment [1]; -10.6% in experiment [2]; -5.75% in experiment [3]; 8.75% in experiment [4]; 8.85% in experiment [5]; -20.6% in experiment [6].

As for `Fc1c(F)c(F)c(SN=S=Nc2ccccc2)c(F)c1F`, the growth inhibition in experiment [1] is 13.4%; in experiment [2], 12.1%; in experiment [3], 13.3%; in experiment [4], -1.35%; in experiment [5] it was 15.1%; in experiment [6], 26.9%.

As for `Nc1ccc(N=Nc2ccc(OCCN(CCO)CCO)cc2)c(N)n1`, the growth inhibition in experiment [1] is 23.8%; in experiment [2] it was -22.8%; in experiment [3], 8.8%; in experiment [4] it was 4.95%; in experiment [5], 21.6%; in experiment [6] it was 15.7%.

Consider `CN=C(NN(C)C)c1ccc(NC(=O)c2ccc(C(=O)Nc3ccc(C(=NC)NN(C)C)cc3)cc2)cc1`, for which the growth inhibition in experiment [1] was 8.4%; in experiment [2] it was 7.65%; in experiment [3], 10.8%; in experiment [4] it was 10.1%; in experiment [5], -13.8%; in experiment [6] it was 13.9%.

With `Nn1cnc2nccnc2c1=O`, the growth inhibition is 1% in experiment [1]; 4.65% in experiment [2]; -10.7% in experiment [3]; -17.4% in experiment [4]; 2.4% in experiment [5]; -5.6% in experiment [6].

Regarding `O=C1c2ccccc2CC12Cc1ccc3c(c1C2=O)CCCC3` (stereo not given), the growth inhibition in experiment [1] is -11.2%; in experiment [2], -14.4%; in experiment [3], -3.85%; in experiment [4], -30.2%; in experiment [5], -3.55%; in experiment [6], -33.5%.

The values above are taken from PubChem BioAssay (NCI).
